Compounds with a hit are over-represented: about 2.4% of the library has one in this group of screens.
D2 ag-1: activates the human D2 dopamine receptor; P14416; DiscoveRx PathHunter D2 beta-arrestin, luminescence, 90 min; 100% = 57 uM dopamine signal; activation, % (concentration not given with the values); 0.084% of 360,000 active; in the data active = activation above about 40%; inconclusive = between about 15% and that limit
Target sequence (P14416 whole entry, looked up): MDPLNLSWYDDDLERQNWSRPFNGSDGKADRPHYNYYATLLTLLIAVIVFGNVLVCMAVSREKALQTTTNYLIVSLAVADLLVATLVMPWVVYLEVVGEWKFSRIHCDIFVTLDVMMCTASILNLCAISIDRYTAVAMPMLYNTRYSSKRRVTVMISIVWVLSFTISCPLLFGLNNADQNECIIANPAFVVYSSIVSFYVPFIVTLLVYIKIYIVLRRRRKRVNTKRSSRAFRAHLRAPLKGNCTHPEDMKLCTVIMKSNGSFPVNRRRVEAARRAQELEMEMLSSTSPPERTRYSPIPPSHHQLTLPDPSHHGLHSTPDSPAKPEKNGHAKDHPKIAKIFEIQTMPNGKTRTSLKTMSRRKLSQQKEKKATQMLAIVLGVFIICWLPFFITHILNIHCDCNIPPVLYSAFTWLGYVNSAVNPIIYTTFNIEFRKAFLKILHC
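DiscoveRx PathHunter D2 beta-arrestin cells (2,100/well) attached overnight, then compound-stimulated 90 min at 37 C in HBSS/10 mM HEPES/0.1% Tween-20 buffer; beta-galactosidase complementation read by luminescence after 1 h at ambient temperature. Dopamine 57 uM final (EC100) as control.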
D2 PAM-1: positive allosteric modulators of human D2 dopamine receptor | DiscoveRx D2 beta-arrestin cells, luminescence, 90 min; 100% = 57 uM dopamine signal | P14416 | AID 624464 | 0.23% of 360,000 active | potentiation, % (test concentration not listed); in the data active = potentiation above about 50%; inconclusive = mostly about 30% to 49%
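PathHunter D2 cells, attached overnight at 37 deg C, received compound in DMSO plus dopamine at EC20 (50 nM final) for 90 min at 37 deg C. Beta-arrestin recruitment was read as luminescence after 1 h with detection reagent at ambient temperature.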
D2 PAM-2: D2 dopamine receptor (human) potentiation | P14416 | HEK293 T-REx D2, calcium flux, EC20 dopamine potentiation | potentiation, % at 10 µM | 0.34% of 340,000 active | AID 485347;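 active = potentiation over 3 SD above the plate norm, cut at about 30% in these data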
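Potentiation of an EC20 dopamine calcium response measured kinetically over 180 s, after a preceding 180 s compound-only read flagging agonists. Cells: inducible Hek293 Trex D2 line, 4000/well, cultured overnight at 30 C before dye loading.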
D2 ag-2: agonists of human D2 dopamine receptor | P14416 | activation, % at 2 µM | HEK293 T-REx D2 cells, calcium flux agonist mode | 0.53% of 340,000 active;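 active = activation over 3 SD above normal in the single-dose calcium agonist read, cut at about 30% in these data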
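HEK293 Trex D2 cells, tetracycline-induced, o/n 30 C 5% CO2; no-wash Ca dye, RT 30–90 min; 10-cycle baseline, 23 nl cpd added, kinetic Ca read 180 s; agonist hits = positive Ca response.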
D2 antagonist: antagonizes the human D2 dopamine receptor; HEK293 TREx D2 cells, calcium flux, dopamine EC80; 2% of 340,000 active; inhibition, % at 10 µM; P14416; in the data active = inhibition above about 30%; inactive = below that, where a call was filed
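Overnight-induced (tetracycline, 30 C) HEK293 T-REx cells carrying force-coupled D2 receive a no-wash calcium dye, then compound, then EC80 dopamine at 180 s; signals are read kinetically throughout.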
Hits are given with their value; – = inactive; ? = inconclusive; · = not tested or not shown; ! = not confirmed by another sample.

SMILES	D2 ag-1	D2 PAM-1	D2 PAM-2	D2 ag-2	D2 antagonist
CC1=C(C(=O)N(C)C)C(c2ccc(N3CCOCC3)cc2)NC(=O)N1 (stereo not given)	–	–	–	–	–
CC(C(=O)Nc1ccccc1)N1CCN(c2ccccn2)CC1 (stereo not given)	–	–	–	39.9	–
CC(C)C(NC(=O)c1ccccc1)C(=O)NCC(c1ccccc1)N(C)C (stereo not given)	–	–	·	·	·
O=C(COC(=O)Cc1ccc(F)cc1)NC1CCCCC1	–	–	–	–	–
N#C/C(=C/c1ccc(N2CCCCC2)o1)C(=O)Nc1ccc2ccccc2c1	–	–	–	106	47
COc1ccc(CC2(CO)CCN(Cc3cnn(-c4ccccc4OC)c3)CC2)cc1	–	–	–	–	79
COC(=O)c1cc(C(=O)OCC(=O)NNC(=O)c2cccs2)cc([N+](=O)[O-])c1	–	71.0	–	–	–
Cc1ccc(NC(=O)C(C)OC(=O)/C=C/c2ccccc2)cc1S(=O)(=O)N1CCOCC1 (stereo not given)	–	–	41	–	–
CCCCCCc1cc2cc(-c3nnc(-c4ccccc4O)o3)c(=O)oc2cc1O	–	–	–	39	–
CSc1ccccc1C(=O)OCC(=O)N1CCCC1=O	–	–	51.9	–	–
O=C(Nc1ccccc1Cl)c1cc(C2CCCN(C(=O)C3CCCCC3)C2)on1 (stereo not given)	–	–	·	·	·
Cc1n[nH]c(=S)n1/N=C/c1ccc(OCc2ccc(Cl)cc2Cl)cc1	–	–	–	–	31
COc1ccc(CNC(=O)c2ccc3c(c2)CCN3S(=O)(=O)c2ccc(C)cc2)cc1	·	·	–	–	·
COc1ccc(NS(=O)(=O)c2csc(C(=O)Nc3ccccc3)c2)cc1	–	–	–	–	–
COc1ccc(S(=O)(=O)N2CCCCCC2)cc1NC(=O)Cc1ccccc1	–	–	–	–	–
COCCN1CSC(=S)N(Cc2ccco2)C1	–	–	–	–	–
Cc1ccc(-n2nc(C)c(C(=O)NCCCN3CCN(c4ccccc4F)CC3)c2-n2cccc2)cc1	·	·	–	–	·
Cc1ccc(CN2CC(C(=O)O)CC2=O)cc1 (stereo not given)	–	–	30	–	–
O=C(NCCS(=O)(=O)N1CCN(c2ccccc2F)CC1)C(c1ccccc1)c1ccccc1	·	·	–	–	·
CCCC(=O)Nc1ccc2oc(-c3ccncc3)nc2c1	–	–	34	–	–
Cc1ccc(NC(=O)N2CCN(c3ncccc3C(F)(F)F)CC2)cc1	–	–	–	–	37
CCN(CC)c1ccc(/C=C(/C#N)C(=O)NCc2ccccc2)o1	–	–	–	43	–
Cc1ccc(S(=O)(=O)Nc2ccc3c(c2)nc(CCN2CCCCC2)n3C)cc1	–	–	–	–	–
O=C(Nc1ccccc1)c1ccccc1CCc1ccccc1	–	–	–	–	32
CCN1CCN(c2nc(Nc3ccc(C)c(C)c3)nc(N)c2[N+](=O)[O-])CC1	–	–	–	–	51
SMILES	D2 ag-1	D2 PAM-1	D2 PAM-2	D2 ag-2	D2 antagonist
CCOc1ccccc1C(=O)NC(C)c1ccc2c(c1)OCO2 (stereo not given)	–	–	–	–	40
Fc1ccc(Oc2cnns2)cc1	–	–	–	–	–
CCN(CC)S(=O)(=O)c1ccc2c(c1)N(CC(=O)N(C)Cc1ccccc1)C(=O)CO2	·	·	–	–	·
O=C(NCc1ccccc1)c1ccc2c(c1)C(=O)N(CC1CCCO1)C2=O (stereo not given)	–	–	–	–	31
Cc1onc(-c2c(Cl)cccc2Cl)c1C(=O)N=S(C)(=O)c1ccccc1 (stereo not given)	–	–	–	–	–
COc1ccc(CC(=O)N/N=C/c2ccc(-c3ccc(F)cc3)o2)cc1OC	–	–	–	40	–
CSc1ccccc1NC(=O)CN(C)C(=O)c1c(C)nn(Cc2ccccc2)c1C	–	–	·	·	·
C=CCC1c2cccc(C(=O)O)c2C(=O)N1c1cccc(OC)c1 (stereo not given)	–	–	–	–	–
Cc1ccc(-n2nc(CO)c(C(=O)NCCc3ccccc3)n2)cc1C	·	·	–	–	·
CCCN1C=CC(=C/C=C(\C#N)C(=O)OCC)C=C1	·	·	–	34	–
O=c1[nH]c(/C=C/c2ccc([N+](=O)[O-])cc2)c([N+](=O)[O-])c(=O)[nH]1	?	52	–	–	–
COC(=O)CNC(=O)c1cccs1	–	–	–	–	66
CCOc1ccccc1OCCCNCc1ccco1	–	–	–	–	31
Cc1ccc(NC(=O)CCNC(=O)c2ccco2)cc1Cl	–	–	–	–	36
CC(C)CCNC(=O)CCc1nnc(Cc2c[nH]c3ccccc23)o1	–	–	–	–	–
O=C(N/N=C/c1cccc2ccccc12)c1cc2ccccc2o1	–	–	–	–	52.0
CC(C)N1CC(C(=O)Nc2ccc(Cl)c([N+](=O)[O-])c2)CC1=O (stereo not given)	–	–	–	–	–
CCCN1C(=O)/C(=C/c2c(N3CCNC(=O)C3CC(=O)OCC)nc3c(C)cccn3c2=O)SC1=S (stereo not given)	–	–	–	81	–
Nc1cc(=O)nc(SCC(=O)Nc2ccc(F)cc2)n1CCc1ccccc1	·	·	–	–	·
CN1CCN(CCCCOc2ccc(F)cc2)CC1	–	–	–	–	–
CC(C)C(NC(=O)c1ccc(C(C)(C)C)cc1)C(=O)NCc1ccccn1 (stereo not given)	–	–	–	–	–
COc1ccc(-n2cc(-c3ccccc3)c3c(N4CCOCC4)ncnc32)cc1	?	62	–	–	–
COc1ccc(SCCC(=O)NCc2ccncc2)cc1	–	–	–	–	32
COc1ccc(C(=O)NCC(c2ccc(N(C)C)cc2)N2CCc3ccccc32)cc1OC (stereo not given)	·	·	–	–	·
Cc1cc(NC(=O)CCC(=O)N(Cc2ccco2)C2(C(=O)NC3CCCC3)CCC(C)CC2)no1 (stereo not given)	–	–	–	–	–
CC(c1ccccc1)n1c(CCCO)nc2ccccc21 (stereo not given)	–	–	·	·	·
CC1CCCN(c2cc(N(C)CCO)c([N+](=O)[O-])c3nonc23)C1 (stereo not given)	–	–	40	–	–
Fc1ccc(C2=NN(c3ccccc3)C(c3ccco3)C2)cc1 (stereo not given)	–	–	–	–	–
COc1ccc(NC(=O)C2=C(C)Nc3nc(SCc4ccccc4C)nn3C2c2cc(OC)c(O)c(OC)c2)cc1 (stereo not given)	·	·	–	–	·

Screens (PubChem BioAssay)
